Measured values reported in PubChem BioAssay AID372 (MTDP, 2006).
About 770 (0.77%) of roughly 100,000 compounds were called active. What follows is part of a selection rich in actives, with near analogues and random picks from the rest. A number with no mark means an inactive call. Cut-off read from the data, not from the text of the source: active = inhibition above about 50%; inactive = the rest.

Each molecule was assayed against Gag-Pol polyprotein (Human immunodeficiency virus type 1 group M subtype B (isolate HXB2)) (UniProt P04585) (assay: RNase H inhibition, HIV 1 Gag Pol polyprotein, FRET biochemical assay, screening (AID 372)). Settings: HIV-1 RT RNase H, FRET RNA/DNA substrate fluorescence; at 10 µM; active compounds read high.

SMILES	inhibition
COc1cc([N+](=O)[O-])ccc1NC(=S)NC(=O)/C=C/c1ccccc1	12%
NC(=O)N=Nc1c(O)[nH]c2ccc(I)cc12	5%
CS(=O)(=O)N(Cc1ccc(Cl)cc1)c1ccc(C(=O)N2CCCC2)cc1	57% (active)
Cc1cccc2c1[nH]c1nc(N/N=C\c3ccc(O)c(O)c3)nnc12	54% (active)
Cc1ccc(NC(=O)/C=C/c2cccc(C(F)(F)F)c2)cc1	12%
COc1cc(C(=O)N/N=C/c2ccc(OC)c(OC)c2C(=O)O)cc(OC)c1OC	0%
O=C(Nc1ccc(Cl)c(-c2nc3ccccc3s2)c1)c1ccccc1F	14%
COc1ccc(OC)c(C(=O)N/N=C/c2ccccn2)c1	3%
Cc1nnc(SCC(=O)NC(C)c2ccccc2)[nH]c1=O (stereo unspecified)	0%
COc1ccc(CC(=O)NNC(=O)c2ccc(Cl)cc2)cc1OC	9%
O=C(Nc1ccc2oc(-c3cccc(Cl)c3)nc2c1)c1cccc(F)c1	50% (active)
O=C(Nc1nccs1)c1ccc(N2C(=O)c3ccc([N+](=O)[O-])cc3C2=O)cc1	31%
O=C(O)CC1SC(=NC(=O)c2ccco2)N(c2ccccc2)C1=O (stereo unspecified)	0%
CCOC(=O)C1=C(c2ccccc2)OC(N)=C(C#N)C1c1cccs1 (stereo unspecified)	15%
CCOCCOC(=O)C1=C(C)NC2=C(C(=O)CC(c3ccc(OC)cc3)C2)C1c1cccc(OC)c1OC (stereo unspecified)	5%
COc1ccc(C(=O)Nc2ccc(NC(=O)c3ccc(NC(=O)c4ccc(OC)cc4)cc3)cc2)cc1	8%
O=C(N/N=C/c1ccccc1Cl)c1ccc(C(=O)N/N=C/c2ccccc2Cl)cc1	0%
CN(C)c1ccc(C(=O)N2CCN(c3ccc(F)cc3)CC2)cc1	13%
O=C1/C(=C\c2ccc(O)cc2)SC(=S)N1Cc1ccccc1	46%
CCOC(=O)C1=C(C)N=c2s/c(=C\c3ccc(-c4cc(C)c(C)c([N+](=O)[O-])c4)o3)c(=O)n2C1c1ccc(OC)c(OC)c1 (stereo unspecified)	51% (active)
CN1C(=O)C(=Cc2ccc(-c3ccc(Cl)c([N+](=O)[O-])c3)o2)C(=O)N(C)C1=S	30%
CC(=O)OCCN1C(=O)c2ccc(Oc3cccc(Oc4ccc5c(c4)C(=O)N(CCOC(C)=O)C5=O)c3)cc2C1=O	10%
Cc1cc2c(cc1C)CN(c1cccc(C(=O)N/N=C/c3ccc(N(C)C)cc3)c1)C2	47%
O=C(Nc1cc(NC(=O)c2cc(Cl)ccc2Cl)ccc1Cl)c1ccccc1	20%

SMILES	inhibition
CC1(C)CC(=O)C=C(Nc2cc([N+](=O)[O-])ccc2N)C1	7%
COc1ccc(-c2nnc(NC(C)=O)s2)cc1	0%
Cc1ccc(S(=O)(=O)c2ccc(C)c(S(N)(=O)=O)c2)cc1S(N)(=O)=O	0%
CC(C)(C)c1ccc(C(=O)NC2CCCC2)cc1	2%
CCCCNCCCOc1cc(Cl)ccc1Cl	57% (active)
O=C(Nc1ccc(F)cc1)Nc1nnc(CSCc2ccc(Cl)cc2)s1	26%
O=C(Oc1ccc(Cl)cc1)c1ccc(Cl)cc1	11%
CC(C)C(=O)NS(=O)(=O)c1ccc(N)cc1	5%
O=C(Nc1cccc(Cl)c1)Nc1cc(Cl)ccc1Cl	0%
CC(/C=C/c1ccccc1)=N/NS(C)(=O)=O	3%
Cc1cc2nn(-c3ccc(Cl)cc3)nc2cc1NC(=O)c1ccccc1Br	52% (active)
CCOc1ccc(NC(=O)CN(c2ccc(Br)cc2)S(=O)(=O)c2ccccc2)cc1	17%
O=[N+]([O-])c1ccc(Cl)c(S(=O)(=O)Nc2ccccn2)c1	0%
O=C(CSc1nc2ccccc2s1)Nc1ccc(Cl)cc1	37%
Cc1ccc(C(=O)NC(=S)Nc2ccc(-c3nc4cc(C)c(C)cc4o3)cc2)cc1	10%
COc1ccc(C(=O)Nc2ccc(I)cc2Cl)cc1OC	8%
O=C(N/N=C/c1cccc(O)c1O)c1cc(O)cc(O)c1	86% (active)
O=C(CN(c1ccc([N+](=O)[O-])cc1)S(=O)(=O)c1ccccc1)NC1CC2CCC1C2 (stereo unspecified)	13%
CCOC(=O)c1ccccc1NC(=O)COc1ccc(Cl)cc1C	50% (active)
O=C(Nc1nnc(Cc2ccccc2F)s1)Nc1ccc(Cl)cc1Cl	18%
COC(=O)C(=Cc1cc(Br)c(OCc2ccc([N+](=O)[O-])cc2)c(OC)c1)C(=O)OC	12%
Ic1ccc(Nc2nc3ccccc3nc2Nc2ccc(I)cc2)cc1	34%
O=C(N/N=C/c1ccccc1OC(=O)c1sc2ccccc2c1Cl)c1ccc([N+](=O)[O-])cc1	6%
O=C(COc1ccccc1)Nc1ccc2oc(-c3ccc(Cl)cc3)nc2c1	49%

SMILES	inhibition
CCOc1ccc(CN2CCN(C(=O)c3cccs3)CC2)cc1	5%
C=C(C)c1cccc(C(C)(C)NC(=O)NCc2ccco2)c1	9%
O=C(CSc1ccccc1)N/N=C/c1ccccc1O	7%
COc1ccc(C)cc1NC(=O)C(=O)NCc1ccncc1	55% (active)
CCOC(=O)c1c(C)oc2ccc(N(C(=O)c3ccncc3)S(=O)(=O)c3ccc(C)cc3)cc12	62% (active)
CCOc1ccc(NC(=O)CSc2nc3ccccc3s2)cc1	10%
COc1cccc(NC(=O)Nc2nnc(-c3ccccc3I)s2)c1	0%
O=C(N/N=C/c1cccc(Cl)c1Cl)c1ccc(O)c(O)c1	56% (active)
Clc1ccc(Nc2nc(Nc3ccc(Cl)cc3)nc(N3CCOCC3)n2)cc1	11%
Cc1ccc(-c2nc3cc(NC(=O)c4sc5ccccc5c4Cl)ccc3o2)cc1	20%
CC(=O)c1ccc(N2CCN(C(=O)c3cc(F)c(F)cc3Cl)CC2)c(F)c1	7%
COc1ccc(N2C(=O)NC(=O)/C(=C/c3ccc(I)o3)C2=O)cc1	11%
Brc1ccccc1OCCCCCn1ccnc1	5%
O=C1NC(=O)C(=Cc2cn(-c3ccccc3)nc2-c2ccc(Br)cc2)C(=O)N1	59% (active)
C=CCc1ccccc1OCCOc1ccc(Br)cc1/C=C(\C#N)C(N)=O	60% (active)
O=c1oc2ccc(O)c(-c3ccccc3Cl)c2s1	2%
O=C(Nc1ccc(N2CCCCC2)cc1)c1ccc(-c2ccccc2)cc1	28%
COc1ccccc1CNS(=O)(=O)c1ccc(Cl)cc1	0%
O=C(O)c1cc(-c2ccc(C=C3C(=O)c4ccccc4C3=O)o2)ccc1O	11%
CCOC(=O)c1ccc(NC(=O)c2cn(-c3ccccc3)nc2-c2ccccc2)cc1	9%
COc1ccc(/C=C2\SC(=S)N(CCC(=O)OC3CCCCC3)C2=O)cc1	4%
O=C(COc1ccc([N+](=O)[O-])cc1)Nc1ccc2oc(-c3ccccc3Cl)nc2c1	53% (active)
Cc1cc(C)c(S(=O)(=O)N2CCCC2=O)c(C)c1	0%
O=C(/C=C/c1ccc(Cl)cc1)Nc1ccc(-c2nc3ccccc3o2)cc1	52% (active)

SMILES	inhibition
Cc1cc(NC(=O)CSc2nnc3c4ccccc4n(C)c3n2)no1	4%
O=C(NCCO)C(=O)Nc1ccc(Oc2ccccc2)cc1	6%
Cc1cc(OCC(=O)Nc2ccccn2)cc(C)c1Cl	2%
CCOC(=O)C1=C(C)N(C)C(=O)NC1c1ccc2c(c1)OCO2 (stereo unspecified)	7%
COc1ccc(C=Nc2ccc(Cl)c(Cl)c2)c2ccccc12	32%
Cc1ccc(C(=O)Nc2ccc3nn(-c4ccc(Cl)cc4)nc3c2)cc1[N+](=O)[O-]	51% (active)
Cc1cccc(OCCCOc2cccc(/C=c3\sc4nc5ccccc5n4c3=O)c2)c1	3%
O=C(Nc1ccc2c(c1)C(=O)c1ccccc1C2=O)c1cccc(F)c1	49%
N#C/C(=C\c1ccc(-c2ccccc2)o1)C(=O)NCc1ccccc1	16%
COc1ccccc1CC(=O)Nc1ccc(C)c(Cl)c1	5%
Cc1sc(NC(=O)c2ccco2)c(C#N)c1C	7%
Cc1sc(NC(=O)C2CCCCC2)c(C(N)=O)c1C	7%
CCc1ccc2oc(-c3ccc(C)c(NC(=O)COc4ccc(Cl)cc4)c3)nc2c1	52% (active)
Cc1cc(/C=C(\C#N)C(=O)Nc2ccc(F)cc2)c(C)n1-c1ccc2c(c1)OCO2	7%
O=C(Nc1cccc(Cl)c1)Nc1nc2ccc(Br)cc2s1	35%
O=C(NCCc1ccccc1)/C(=C/c1ccco1)c1ccccc1	2%
COc1cc(OC)cc(C(=O)N2CCN(c3ccc([N+](=O)[O-])cc3Cl)CC2)c1	9%
O=C(Nc1ccc2oc(-c3cccc4ccccc34)nc2c1)c1cc([N+](=O)[O-])ccc1Cl	21%
CCOc1ccc(/C=N/N2CCN(Cc3cccc4ccccc34)CC2)cc1OC	13%
O=C(Nc1cc(Cl)cc(Cl)c1)c1ccc(-c2ccccc2[N+](=O)[O-])o1	59% (active)
COc1cccc(OCCOC(=O)Nc2ccc(Cl)c(Cl)c2)c1	50% (active)
COc1ccc(S(=O)(=O)Nc2cccc(C(F)(F)F)c2)cc1	0%
O=C(NNc1nc(Nc2ccccc2)nc(N2CCOCC2)n1)Nc1ccc(Cl)cc1	72% (active)
O=C1NC(=O)N(Cc2ccco2)C(=O)/C1=C\c1ccc(-c2ccc(C(=O)O)cc2)o1	35%
